# Laboratory results taken from PubChem BioAssay (NCATS).
# Inconclusive results are not listed. A call without a number means that no potency is given here. Active and inactive are the calls of the source. The call rests on the fitted dose curve; in most records, active means well fitted inhibition curve with a large enough effect; inconclusive means small, poorly fitted or top-dose-only effect; inactive means no such curve, though single readings can be large or run the other way.
# Target: Retinaldehyde dehydrogenase 3 (Homo sapiens) (UniProt P47895)
# Assay: qHTS for Inhibitors of the Aldehyde Dehydrogenase Family (ALDH1A3) Primary screen (AID 2061315)
# Settings: ALDH inhibition qHTS; series mostly up to 56 µM
row,Compound,Potency
1,CN1CCN(C(=O)c2cccc(-c3ccc(CNc4ccc(N5CCN(C(=O)OC(C)(C)C)CC5)cc4)o3)c2)CC1,inactive
2,N#CNC(=O)c1ccc(-n2cccc2/C=C2\NC(=O)N(CC(=O)Nc3ccc(F)cc3)C2=O)cc1,inactive
3,Cc1ccsc1CN(C)c1ncnc2ccc(-c3oc(-c4ccccc4)nc3C)cc12,inactive
4,CCn1cnc2c(Nc3ccc(CC(=O)N=C(N)N)cc3)nc(C#N)nc21,inactive
5,Cc1cc(NS(=O)(=O)c2ccc(Nc3nc(-c4ccc(C)c(C)c4)cs3)cc2)no1,inactive
6,Cc1ccc(CNc2ncnc3ccc(-c4ccc([C@@H](C)O)o4)cc23)o1,inactive
7,Cc1ccc(CNc2ncnc3ccc(-c4oc(-c5ccccc5)nc4C)cc23)o1,inactive
8,Cc1ccc(S(=O)(=O)Nc2cnccc2C(=O)Nc2nc(-c3ccco3)cs2)cc1,inactive
9,O=C1Cc2cc(S(=O)(=O)N3CCN(c4ccc(Cl)cc4)CC3)ccc2N1,inactive
10,Cc1ccc2nc3sc(C(=O)NC4CCC(O)CC4)cc3cc2c1 (stereo not drawn),inactive
11,Nc1cc(S(=O)(=O)N2CCN(S(=O)(=O)c3ccc4c(c3)OCCO4)CC2)ccn1,inactive
12,COc1cc(O)c(C(CC(=O)N2C[C@H](C)C[C@H](C)C2)c2ccc3c(c2)OCO3)c(OC)c1 (stereo partly drawn),inactive
13,COc1cccc(S(=O)(=O)NC2CCN(C#N)C2)c1 (stereo not drawn),inactive
14,C[C@@H](CO)Nc1cc2c(cc1[S+](=O)([O-])Nc1ccc(Cl)c(Cl)c1)CCC(=O)N2,inactive

# Target: Aldehyde dehydrogenase 1A1 (Homo sapiens) (UniProt P00352)
# Assay: qHTS for Inhibitors of the Aldehyde Dehydrogenase Family (ALDH1A1) Confirmatory screens (AID 2061316); further: nearly all actives have a fitted effect of over 65% in size; further: potency means the concentration at half of the fitted maximal effect
# Settings: ALDH inhibition qHTS; series mostly up to 47.3 µM
row,Compound,Potency
1,N#Cc1ccc(-c2ccc(CNc3ccc(N4CCOCC4)cc3)cn2)cc1,4.49 µM (active)
2,CN(C)c1ccc(-c2csc(N3CCC(C(N)=O)CC3)n2)cc1,8.96 µM (active)
3,CC(=O)N1CCN(c2ccc(NCc3ccc(Br)o3)cc2)CC1,10.1 µM (active)
4,CC(=O)c1c(C)n(-c2cccc(C)c2)c2ccc(OC(=O)COc3ccccc3)cc12,inactive
5,CSCCC(NS(=O)(=O)c1ccc2c(c1)oc(=O)n2C)C(=O)N1CCN(c2ccc(C(C)=O)cc2)CC1 (stereo not drawn),inactive
6,COc1ccc(-n2c(C)c(C(C)=O)c3cc(OC(=O)c4ccc(C)cc4)ccc32)cc1,inactive
7,N#CNC(=O)c1ccc(-n2cccc2/C=C2\NC(=O)N(CC(=O)Nc3ccc(F)cc3)C2=O)cc1,inactive
8,Cc1cccc(-c2ccccc2C=O)c1,inactive
9,CC(=O)N1CCN(c2ccc(NCc3ccco3)cc2)CC1,7.98 µM (active)
10,CCn1cnc2c(Nc3ccc(CC(=O)N=C(N)N)cc3)nc(C#N)nc21,inactive
11,Cc1oc(-c2ccccc2F)nc1CS(=O)(=O)CC(=O)N1CCN(c2cccc(C(F)(F)F)c2)CC1,inactive
12,CCOC(=O)c1c(C)n(-c2ccc(OC)cc2)c2ccc(OC(=O)COc3ccccc3)cc12,inactive
13,CC(=O)c1c(C)n(-c2cccc(Cl)c2)c2ccc(OC(=O)c3ccccc3)cc12,inactive
14,CCOC(=O)c1c(C)n(-c2ccccc2)c2ccc(OC(=O)c3ccccc3)cc12,inactive
15,Cc1ccc(CNc2ncnc3ccc(-c4ccc([C@@H](C)O)o4)cc23)o1,11.3 µM (active)
16,Cn1sc(=O)n(Cc2ccccc2)c1=O,0.283 µM (active)
17,O=C(CCC1CCCN(S(=O)(=O)c2ccccc2F)C1)NCCCN1CCOCC1 (stereo not drawn),inactive
18,Cc1ccc(S(=O)(=O)Nc2cnccc2C(=O)Nc2nc(-c3ccco3)cs2)cc1,0.798 µM (active)
19,CC(=O)c1c(C)n(-c2ccc(Cl)cc2)c2ccc(OC(=O)COc3ccccc3)cc12,inactive
20,Cc1cc(C)cc(-c2ccccc2C=O)c1,inactive
21,COc1ccc(Cl)cc1C(=O)NCc1nnc2cc(-c3nc(C)no3)ccn12,inactive
22,CC(=O)c1c(C)n(-c2ccc(C)cc2)c2ccc(OC(=O)COc3ccccc3)cc12,inactive
23,Cc1ccc2nc3sc(C(=O)NC4CCC(O)CC4)cc3cc2c1 (stereo not drawn),12.7 µM (active)
24,Cc1ccc(-c2cccc(C=O)c2)c(C)c1,inactive
25,COc1ccc2c(c1)c(C(=O)CN(C)C)c(C)n2C,inactive
26,O=C(Nc1ncc(Cc2ccc(C(F)(F)F)cc2)s1)c1ccc(-c2ccccc2[N+](=O)[O-])o1,6.34 µM (active)
27,COc1ccc(-c2nc3ccccc3c(=O)n2Cc2ccccc2)cc1CNc1ccc(NC(C)=O)cc1,11.3 µM (active)
28,Cc1cccc(C(=O)NCc2nnc3cc(-c4nc(C)no4)ccn23)c1,inactive
29,Cc1cc(C)cc(-c2ccc(C=O)cc2)c1,inactive
